Data from PubChem BioAssay AID720650 (Broad Institute, 2013).
The source made the active and inactive calls. The rule behind the calls is not given here.

Experiment: C difficile toxins, biochemical counterscreen, UDPG substrate absence, confirmatory dose response (AID 720650)
Details: series mostly up to 19.5 µM
For `CCOc1ccc2ccccc2c1/C=N/NC(=O)c1ccncc1`, the AC50 was “inactive”.
In the case of `COCCNc1oc(/C=C/c2ccccc2)nc1C#N`, the AC50 is reported as “inactive”.
With `C[C@H](CO)N1C[C@H](C)[C@H](CN(C)Cc2ccc(Oc3ccccc3)cc2)Oc2cc(-c3ccncc3)ccc2S1(=O)=O` the AC50 was “inactive”.
With `Cc1ccc(C)c2sc(NC(=O)c3ccc(N4C(=O)CCC4=O)cc3)nc12` the AC50 was “inactive”.
In the case of `COc1ccccc1C1NC(=O)NC(C)=C1C(=O)OC1CCCCC1` (stereo unspecified), the AC50 is reported as “inactive”.
For `COc1ccccc1C1=NNC(=NCc2ccccc2)SC1`, the AC50 was > 39 µM (inactive).
With `Cc1ccccc1S(=O)(=O)N1CCCc2nc(C)c(C)cc21` the AC50 was > 39 µM (inactive).
With `CCNC(=O)C[C@@H]1CC[C@H]2[C@@H](COc3ccc(NC(C)=O)cc3C(=O)N2C)O1` the AC50 was “inactive”.
In the case of `COc1ccc(CC(=O)NNC(=S)NC(=O)c2cccnc2)cc1`, the AC50 is reported as “inactive”.
With `COC(=O)c1ccc(C23CC4(C2)[C@H](CN(Cc2ccc(C(F)(F)F)cc2)[C@@H]4c2ccccc2)C3c2ccc(Cl)nc2)cc1` (stereo partly specified) the AC50 was “inactive”.
In the case of `O=C(Nc1ccc(O)cc1)/C(=C\c1cccs1)NC(=O)c1ccccc1`, the AC50 is reported as 17.1 µM (active).
For `Oc1cc(O)cc(/C=C/c2ccc(O)c(O)c2)c1`, the AC50 was “inactive”.
In the case of `COC(=O)CN1C(C)=Nc2ccc(Br)cc2C1c1ccccc1` (stereo unspecified), the AC50 is reported as “inactive”.
For `COCC(=O)N1CC[C@@H]2[C@H]1c1cc(-c3ccc(F)cc3)ccc1N(C)[C@H]2CO`, the AC50 was 7.2 µM (active).
For `Cc1cc(SCC(=O)N/N=C/c2ccco2)nc2ccccc12`, the AC50 was > 39 µM (inactive).
With `COc1ccc(C(=O)Nc2ccc3c(c2)C(=O)N(C)[C@@H]2CC[C@H](CC(=O)NCC4CC4)O[C@H]2CO3)cc1` the AC50 was “inactive”.
